MCF10A rerep – A quantitative high throughput screen for small molecules that induce DNA re-replication in MCF 10a normal breast cells; MCF 10A DNA re-replication, Hoechst nuclear intensity, 48 h; Potency, µM (doses to about 46.1 µM), for the others: top-dose activity, positive = re-replication, most hits filed as activators; actives 2.9% (n = 350,000); AID 624296, 2012; also: % of control where 0% means no effect; nearly all actives have a fitted effect of over 50% in size
HT1080 IDH1KD tx – qHTS for induction of synthetic lethality in tumor cells producing 2HG: qHTS for the HT-1080-IDH1KD cell line; HT-1080 IDH1 knockdown viability, ATP luminescence, 48 h; Potency, µM (titrated, usually from 46.1 µM), for the others: at the top dose activity, negative = toxicity, usual class: cytotoxic; actives 2% (n = 360,000);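 also: 0% = DMSO wells and -100% = cell-free medium wells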
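Assay cells: HT-1080 with IDH1 knockdown, 750 per well, RPMI/5% FBS. Exposure: 48 h at 37 °C following 2 h pre-incubation. Read: CellTiter-Glo luminescence; fitted concentration-response, curve class assigned.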
KB-V1 MDR tox – qHTS assay for MDR1-selective chemotherapeutics: Primary screen using the drug-selected MDR subline cells KB-V1. KB-V1 MDR cells viability, CellTiter-Glo, 72 h. Potency, µM (doses to about 46.1 µM), actives largely listed as cytotoxic. actives 3.4% (n = 400,000); also: % is scaled to controls: 0 for no effect and ±100 for the full control effect; nearly all actives have a fitted effect of over 60% in size
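Cytotoxicity toward P-gp-expressing KB-V1 cells was determined as loss of CellTiter-Glo luminescence after 72 h at 37 degrees C. Compounds were tested in quantitative HTS format across a concentration range, with curves fitted to normalized data.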
SW480 rerep – A quantitative high throughput screen for small molecules that induce DNA re-replication in SW480 colon adenocarcinoma cells. SW480 DNA re-replication, Hoechst DNA content imaging, 48 h. Potency, µM (series often up to 46.1 µM), for inactives: top-dose re-replication activation, most hits filed as activators. actives 1.8% (n = 340,000); also: % of control where 0% means no effect; nearly all actives have a fitted effect of over 55% in size
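DNA re-replication was detected as more nuclei of elevated Hoechst intensity after 48 hr exposure to compound (23 nL pinned per well of 250 cells).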
HT1080-NT tox – qHTS for induction of synthetic lethality in tumor cells producing 2HG: qHTS for the HT-1080-NT fibrosarcoma cell line | Potency, µM (top dose mostly 46.1 µM), inactives show at the highest dose activity, negative = less viability, hits mostly cytotoxic | actives 1.6% (n = 360,000) | HT-1080-NT fibrosarcoma viability, CellTiter-Glo ATP luminescence, 48 h;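 also: NT is the 2HG producing partner of a matched IDH1 knockdown line; 0% = DMSO-treated cells and -100% = media-only wells without cells; nearly all actives have a fitted effect of over 55% in size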
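HT-1080-NT fibrosarcoma cells (2HG-overproducing), 750 cells/well in RPMI with 5% FBS, dosed after 2 h and incubated 48 h at 37C. CellTiter-Glo luminescence normalized to DMSO and no-cell wells; concentration-response curves fitted and classed.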
KB-3-1 cytotox – qHTS assay for MDR1-selective chemotherapeutics: Primary screen using the parental adenocarcinoma cell KB-3-1 | KB-3-1 viability, CellTiter-Glo ATP luminescence, 72 h | Potency, µM (doses to about 46.1 µM), usual class: cytotoxic | actives 1.4% (n = 400,000) | AID 1347075, 2019; also: % is scaled to controls: 0 for no effect and ±100 for the full control effect; nearly all actives have a fitted effect of over 60% in size
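Luminescent ATP read-out (CellTiter-Glo) measures survival of drug-naive KB-3-1 cells after 72 h compound exposure at 37 °C. Titration series was screened from lowest to highest concentration, with DMSO vehicle plates as background controls.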
Numbers without * were called inactive; i = inactive; ? = inconclusive; . = no result given; ! = not confirmed by another sample; [ ] = another dose, or the depositor's remark. Rows were chosen to be rich in hits. Some 8% of all compounds tested hit in one or more screens of this group. Calls follow the shape of the dose curve; as a rule, active = well fitted curve in the direction sought with a large enough effect; inconclusive = small, poorly fitted or top-dose-only effect, or another doubt; inactive = no such curve, though single readings can be large; an effect the other way counts as inactive or inconclusive. Potency is read from the fitted curve at half-maximal effect.

SMILES | MCF10A rerep | HT1080 IDH1KD tx | KB-V1 MDR tox | SW480 rerep | HT1080-NT tox | KB-3-1 cytotox
CC(CNC(=O)c1ccc2nc(CCc3ccccc3)oc2c1)c1ccccc1 (stereo not drawn) | . | . | i | . | . | i
N#Cc1c(NCCCO)nc(-c2ccco2)c2c1CCCC2 | 18µM* | -14% | i | 5.8µM* | -8% | i
CC[N+](CC)(CC)CC[C@](O)(c1ccccc1)C1CCCCC1 | -2%[20.6 µM] | . | . | -1%[20.6 µM] | . | .
COC(=O)c1sc(N2C(=O)c3oc4ccc(C)cc4c(=O)c3C2c2ccc(O)c(OC)c2)nc1C (stereo not drawn) | . | . | i | . | . | i
COc1ccc(CCN2C(=O)c3ccccc3NC2c2cc(Cl)c(O)c(OC)c2)cc1 (stereo not drawn) | 2.6µM* | 2.9µM* | ? | 8.2µM* | 1.6µM* | ?
NC(=O)c1nn2c(C(F)(F)F)cc(-c3ccc(Br)cc3)nc2c1Cl | . | . | i | . | . | i
CN(Cc1ccccc1F)Cc1cc(=O)oc2cc(O)c(Cl)cc12 | 5.8µM* | -12% | i | ? | -5% | ?
Cc1ccccc1-c1noc(-c2ccccc2OCC(=O)Nc2ccccc2[N+](=O)[O-])n1 | . | . | i | . | . | i
O=C(O)CNC(=O)c1ccc(OC(F)F)cc1 | 26% | -5%[9.24 µM] | i | -8% | 10% | i
COc1ccc(S(=O)(=O)N2CCCCCC2)cc1NC(=O)CCNC(=O)c1ccc(Cl)cc1 | . | -4% | i | . | -18% | i
CCc1ccccc1NC(=O)c1cnc(N2CCCCC2)c2ccccc12 | . | . | i | . | . | i
Cc1ccc(-c2cn(-c3ccccc3)c3[n+]2CCCS3)cc1 | 4% | ? | i | -4% | ? | 1.8µM*!
CCCc1cc(=O)[nH]c(SCC(=O)Nc2cc(S(=O)(=O)N3CCCCC3)ccc2Cl)n1 | ? | 15µM* | ? | 3% | 6.5µM* | 8.2µM*
COc1cccc(-n2c(SCC(=O)Nc3ccc4c(c3)OCO4)nc3c([nH]c4ccccc43)c2=O)c1 | . | . | i | . | . | i
Cc1cc(C)n(-c2nc3cc(Cl)ccc3nc2N2CCN(c3cccc(C)c3C)CC2)n1 | . | . | i | . | . | i
COc1cccc(C2=NOC(C(=O)NCc3ccc(F)cc3)C2)c1 (stereo not drawn) | 0.73µM* | ? | ? | -8% | -24% | i
CCN(CC)C(=O)CSc1nnc(-c2ccccc2)c(-c2ccccc2)n1 | ? | 17% | 3.3µM* | -7% | 11% | i
Cc1nnc(N2CCC(C(=O)NC3CCCCC3)CC2)c2nn(-c3ccc(Cl)cc3)c(C)c12 | . | . | i | . | . | i
Cc1ccc(C(=O)CSc2nnc(-c3ccc4[nH]c(C)c(C)c4c3)o2)cc1C | -1% | 3%[9.24 µM] | i | 1% | 11% | i
OC1(C#Cc2c(-c3ccsc3)oc3ccc(N4CCOCC4)cc23)CCCCC1 | ? | ? | i | ? | ? | ?
Cc1ccc2[nH]c(=O)c(CN(Cc3ccccc3)Cc3nnnn3Cc3ccco3)cc2c1 | . | . | i | . | . | i
O=C(N/N=C/c1ccc([N+](=O)[O-])o1)c1cc2c(ccc3ccccc32)o1 | 2.6µM* | 8% | i | ? | 0% | i
COc1ccc(CCNC(=O)C2CCCN(c3nc4c(C)cc(C)cc4s3)C2)cc1OC (stereo not drawn) | . | . | i | . | . | i
O=C(COC(=O)c1ccc([N+](=O)[O-])o1)NC1CCCC1 | -1% | 3% | ? | -3% | 2% | i
Cc1cc(C(=O)N2CCc3ccccc32)n(-c2ccccc2)n1 | ? | ? | ? | ? | ? | 10µM*
SMILES | MCF10A rerep | HT1080 IDH1KD tx | KB-V1 MDR tox | SW480 rerep | HT1080-NT tox | KB-3-1 cytotox
CC1CCc2nc(NC(=O)CN3CCN(c4ccccc4)CC3)sc2C1 (stereo not drawn) | 7% | -4% | i | -4% | 2% | i
Cc1cccc(NC(=O)c2ccccc2NC(=O)C2CCCCC2)c1C | 8% | 18% | 18µM* | -1% | -1% | i
COc1cccc(NC(=O)Cn2c(=O)n(CCCCC(=O)NCc3ccc4c(c3)OCO4)c(=O)c3ccccc32)c1 | . | . | ? | . | . | i
CN(C)CCN(Cc1ccco1)C(=O)c1cc2c(Cl)nc3ccccc3c2s1 | ? | ? | i | ? | ? | ?
CC1CCc2c(sc(NC(=O)c3cc4nc(-c5ccc(Cl)cc5)cc(C(F)(F)F)n4n3)c2C#N)C1 (stereo not drawn) | . | . | i | . | . | i
Cc1ccc2c(c1)c1c(c(=O)n(-c3cccc(Cl)c3)c(=O)n1C)n2C | . | . | i | . | . | i
Cc1cc(C(=O)N2CCCC(CO)(Cc3ccc(F)cc3)C2)c(C)o1 (stereo not drawn) | 23µM* | 12% | ? | ? | 9% | i
O=C(NC12CC3CC(CC(C3)C1)C2)c1ccc(-c2ccc(Cl)cc2)o1 | 12% | ? | ? | ? | -16% | ?
COc1cc2c3nnc(-c4ccccc4)c-3cn(Cc3ccccc3F)c2cc1OC | 23µM* | ? | i | 23µM* | ? | ?
Cc1ccc(NC(=O)c2cccc(S(=O)(=O)N3CCN(c4ccc(F)cc4)CC3)c2)nc1 | 11% | ? | ? | ? | ? | 16µM*
CC(Oc1ccc(Cl)cc1Cl)C(=O)Nc1ccc2oc(-c3ccncc3)nc2c1 (stereo not drawn) | 9.2µM* | -9% | i | ? | -4% | ?
c1ccc(COc2ncnc3c2ncn3CCCNCC(c2ccccc2)c2ccccc2)cc1 | . | ? | ? | . | 16µM* | ?
C[N+]1(CC(=O)c2ccc3c(c2)CCCC3)CCOCC1 | . | . | i | . | . | ?
Cc1nnc(N2C(=O)c3cccc4c([N+](=O)[O-])ccc(c34)C2=O)s1 | 23µM* | ? | i | ? | ? | i
Cc1ccc(S(=O)(=O)N2CCN(c3nc(-c4cccs4)nc(C)c3C)CC2)cc1 | . | . | i | . | . | i
COc1ccc2[nH]c(=O)c(C(c3nnnn3C3CCCC3)N(C)C3CCCCC3)cc2c1 (stereo not drawn) | 14% | -1% | 5.2µM* | 16% | -1% | i

Screens from PubChem BioAssay.
